A selection: hits, their analogues and other compounds. The true share with any hit is near 2%.
KKLEB cytotox: counter-screen for CF NF-kB inhibitors: cytotoxicity; KKLEB CF airway cells viability, ATPlite luminescence, overnight; hits give low values; cells stimulated with P. aeruginosa culture filtrate; activity change (cytotoxicity), % at 5 µM; actives 0.36% (n = 360,000);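 active means corrected activity change at or below -50% at 5 µM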
Shn3 inh set2: inhibitors of Schnurri-3 3'UTR reporter in osteoblasts; Clone20 osteoblast Shn3 3'UTR firefly luciferase, 24 h; inhibition, % at 12.5 µM; actives 0.52% (n = 360,000); AID 588674;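 active means mean inhibition of at least 75% with every replicate also reaching 75%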;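 further: 0% = median of neutral control wells and 100% = pilot-screen positive control compound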
PAX8 inh HTS: inhibitors of PAX8 transcriptional activity in RMG-I cells; RMG-I TPO-luciferase reporter, SteadyGlo, 24 h; inhibition, % at 12.6 µM; actives 1.2% (n = 360,000); AID 652154;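 active means mean replicate inhibition at least 60% with every replicate also reaching 60%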;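 further: luciferase light reporting Pax8 driven TPO promoter activity; plate controls were median of neutral control wells for no effect and mitoxantrone controls for full effect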
LGR2 inh: blocks bursicon-induced cAMP signaling via Drosophila LGR2; actives 0.35% (n = 380,000); inhibition, % at 9.99 µM; HEK293 LGR2, CRE-luciferase, bursicon-stimulated, 4 h;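 active means drop in luminescence signal, shown as inhibition above about 50% in the replicate tests, limit read from the data, passing the limit was not always enough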;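 further: agonist challenge used bursicon conditioned medium at about half maximal strength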
CF NFkB block: inhibitors of cystic fibrosis induced NF-kB; actives 0.86% (n = 360,000); AID 588850; inhibition, % at 5 µM; KKLEB NF-kB-GFP reporter, PAF-induced, GFP fluorescence overnight;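 active means at least 50% inhibition at 5 µM, scaled per plate between neutral and stimulator controls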;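 further: PAF is a Pseudomonas aeruginosa culture filtrate used as stimulus; plate controls were PAF-stimulated DMSO wells for no effect and unstimulated DMSO wells for full effect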
EWS-Fli block: blocks EWS/Fli oncoprotein-driven transcription; A673 NR0B1-luciferase reporter, viability-normalised; AID 651661; actives 0.67% (n = 350,000); inhibition, % at 12.6 µM;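 active means mean inhibition of at least 50% after viability correction, with every replicate also passing that limit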;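 further: firefly luciferase signal divided by Alamar Blue viability fluorescence both relative to DMSO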
Starred values were filed as active, the others as inactive; ? = inconclusive; . = not tested or not shown; ! = not confirmed by another sample.

SMILES	KKLEB cytotox	Shn3 inh set2	PAX8 inh HTS	LGR2 inh	CF NFkB block	EWS-Fli block
C[C@@H]1CCCCO[C@@H](CN(C)Cc2ccc(Cl)c(Cl)c2)[C@H](C)CN([C@@H](C)CO)C(=O)c2cc(NS(=O)(=O)c3ccc(Cl)cc3)ccc2O1	.	.	104*	8	.	9
C[C@@H]1CN([C@@H](C)CO)C(=O)c2cc(NC(=O)NC3CCCCC3)ccc2O[C@@H](C)CCCCO[C@@H]1CN(C)S(=O)(=O)c1ccccc1	.	.	-15	18	.	1
O=C(C[C@H]1C=C[C@@H](NC(=O)CN2CCOCC2)[C@H](CO)O1)NCc1cccc(F)c1	.	.	12	5	.	0
CCS(=O)(=O)c1ncc(Cl)c(C(=O)Nc2ccc(S(=O)(=O)N3CCC(C)CC3)cc2)n1	-105*	99*	100*	21	98*	.
COC(=O)c1c(-c2ccc(C)cc2)csc1NC(=O)Cc1ccc(OC)c(OC)c1	-6	34	.	7	3	.
C[N+]1(C)CCC(OC(=O)C(O)(c2ccccc2)C2CCCC2)C1 (stereo unspecified)	9	-8	13	-8	-10	-9
CO[C@H]1CN(C)C(=O)c2ccc(NS(=O)(=O)c3cn(C)cn3)cc2OC[C@H](C)N(Cc2cccc(F)c2)C[C@H]1C	.	.	.	-6	.	-3
O=C1CN(Cc2ccccc2)C[C@H]2[C@@H](c3ccc(-c4cccnc4)cc3)[C@H](CO)N12	.	.	.	12	.	11
C[C@@H]1CN([C@H](C)CO)C(=O)Cc2cc(NS(=O)(=O)c3ccccc3)ccc2O[C@@H]1CN(C)C(=O)Nc1ccc(C(F)(F)F)cc1	.	.	.	9	.	12
C[C@@H]1CN([C@H](C)CO)C(=O)c2cccc(NC(=O)Nc3cccc4ccccc34)c2O[C@H]1CN(C)C(=O)Nc1ccc(C(F)(F)F)cc1	.	.	81*	9	.	10
COc1cc(NC(=O)c2csc(N)n2)cc(C(=O)Nc2cccc(C(F)(F)F)c2)c1	4	-13	82*!	-11	10	61*
C[C@@H]1CN([C@@H](C)CO)C(=O)c2cc(C#CC(C)(C)O)cnc2O[C@H]1CN(C)C(=O)C1CCC1	.	.	.	-11	.	-17
Cc1ccc(S(=O)(=O)Nc2ccc3c(c2)C(=O)N([C@H](C)CO)C[C@H](C)[C@H](CN(C)Cc2ccc(C(F)(F)F)cc2)OCCCC[C@H](C)O3)cc1	.	.	115*	-2	.	37
COc1ccccc1Cc1c(-c2ccc(Cl)cc2)nc2c(C)cc(Br)cn12	-26	1	31	-10	48	37
C[C@@H](O)C#Cc1ccc([C@H]2[C@H](CO)N3CCCCN(C(=O)Nc4ccccc4)C[C@@H]23)cc1	.	.	-16	10	.	-1
C[C@H]1CN([C@@H](C)CO)C(=O)c2cc(NC(=O)Nc3ccc(F)cc3)ccc2O[C@@H]1CN(C)C(=O)Nc1cccc2ccccc12	.	.	-15	-5	.	-3
CCc1cnc(N2[C@H](C#N)[C@H](c3ccc(C#Cc4ccccc4F)cc3)[C@@H]2CO)s1	.	.	-8	-7	.	-22
O=C(CCS(=O)(=O)c1ccc(Cl)cc1)Nc1nc(-c2ccncc2)cs1	-22	35	96*	7	26	.
C[C@H](CO)N1C[C@H](C)[C@H](CN(C)Cc2ccc(C(F)(F)F)cc2)OCCCC[C@H](C)Oc2ccc(NC(=O)c3ccccc3)cc2C1=O	.	.	90*	10	.	29
COc1ccc(S(=O)(=O)Nc2cccc3ccc(O)cc23)cc1	-9	0	-2	11	13	27
COC(=O)c1ccc2c(c1)C(C)(C)C(/C=C/c1ccc(OC)c(OC)c1OC)=[N+]2C	-8	88*	.	.	-15	.
COC(=O)Cn1c(=O)c(C(=O)CCl)c(N)n(Cc2ccccc2)c1=O	5	.	63*	-8	28	?
COc1cc2ccccc2ccc1=NO	-12	8	-22	17	79*	-5
Cc1ccccc1-c1ccc(CN2C(C(C)C)C(=O)N(Cc3cn(CCC4OCCO4)nn3)CCS2(=O)=O)cc1 (stereo unspecified)	-4	38	7	20	16	-14
COc1cccc(/C=N/NC(=O)c2ccc(-c3ccccc3)cc2)c1O	2	91*	.	.	2	.
SMILES	KKLEB cytotox	Shn3 inh set2	PAX8 inh HTS	LGR2 inh	CF NFkB block	EWS-Fli block
COc1ccccc1-c1ccc([C@@H]2[C@H](C#N)N[C@H]2CO)cc1	.	.	-29	-19	.	15
CO[C@H]1CN(C)C(=O)c2ccc(NS(=O)(=O)c3ccc(C)cc3)cc2OC[C@@H](C)NC[C@@H]1C	.	.	.	4	.	3
COc1ccc2c(=O)c(-c3ccc4c(c3)OCO4)coc2c1	-18	-34	-6	69*	-26	32
CC(C)CC#Cc1ccc2c(c1)O[C@H](CN(C)Cc1ccc(F)cc1)[C@H](C)CN([C@H](C)CO)S2(=O)=O	.	.	76*	.	.	36
C[C@@H](NC(=O)C[C@@H]1CC[C@@H]2[C@H](COC[C@H](O)CN2Cc2ccc(C(F)(F)F)cc2)O1)c1ccccc1	.	.	19	-8	.	8
O=C(OCn1ncc(Cl)c(Cl)c1=O)c1ccccc1Cl	-90*	99*	.	.	99*	.
O=C(C1=C[C@H](c2ccccc2)C[C@H](OCCCCO)O1)N1CCN(Cc2ccccc2)CC1	-2	-4	13	-29	9	15
COc1cccc(-c2ccc(C3[C@@H]4CN(C(=O)c5cnccn5)C[C@H]3N4)cc2)c1 (stereo partly specified)	.	.	-21	-6	.	52*!
C[C@@H]1CN([C@H](C)CO)C(=O)Cc2cc(NC(=O)Cn3cnnn3)ccc2O[C@H]1CN(C)S(=O)(=O)c1ccc(Cl)cc1	.	.	-2	-2	.	-11
COc1ccc(S(=O)(=O)N(C)C[C@@H]2Oc3ncc(C#Cc4ccccc4)cc3C(=O)N([C@H](C)CO)C[C@@H]2C)cc1	.	.	.	-2	.	4
CCCN(C)C[C@@H]1Oc2ncc(C#Cc3ccc(OC)cc3)cc2C(=O)N([C@H](C)CO)C[C@@H]1C	.	.	.	-3	.	8
C#CCN(C[C@@H]1[C@@H](OC(=O)NCc2ccccc2F)[C@@H](OC(=O)NCc2ccccc2F)Cn2c(=O)ccc(=O)n21)S(=O)(=O)c1ccc(C)cc1	-85*	96*	105*	68*	77*	43
COc1ccccc1-c1ccc([C@H]2[C@H](C#N)N(C(=O)CN(C)C)[C@H]2CO)cc1	.	.	-24	-17	.	-8
O=C(O)c1ccc2nc(-c3ccccc3)sc2c1	2	20	74*	63*	14	28
Cc1cc(N/N=C/c2ccccc2O)nc(-c2ccccc2O)n1	3	2	3	0	-39	.
COc1ccc(S(=O)(=O)N(C)C[C@@H]2Oc3ccc(NS(=O)(=O)c4cn(C)cn4)cc3C(=O)N([C@H](C)CO)C[C@H]2C)cc1	.	.	.	-4	.	-3

High-throughput results (PubChem BioAssay)
